Results filed as inconclusive are left out. Calls of active or inactive are those of the source. Unless noted, calls follow the shape of the dose curve; as a rule, active = well fitted curve in the direction sought with a large enough effect; inconclusive = small, poorly fitted or top-dose-only effect, or another doubt; inactive = no such curve, though single readings can be large; an effect the other way counts as inactive or inconclusive.
Tests used:
[1] = P-glycoprotein substrates identified in KB-8-5-11 adenocarcinoma cell line, qHTS therapeutic library screen (AID 1346987); also: series mostly up to about 44 µM; nearly all actives have a fitted effect of over 65% in size
In short: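 In this qHTS, P-gp-rich KB-8-5-11 cells received library compounds across a concentration range. Viability was quantified by luminescence after 72 h at 37 degree C.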

[2] = NS1 protein of Zika virus - qHTS assay to identify small molecule inhibitors in human HEK 293 cells (AID 1347053); also: series mostly up to about 46 µM; nearly all actives have a fitted effect of over 55% in size
In short: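 Read-out is a two-antibody TR-FRET for ZIKV NS1, normalized between uninfected cells and infected cells. Compound added 1 h before MR766 infection at MOI 0.5; human HEK 293 cells incubated 24 h, 37 C.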

[3] = qHTS for Inhibitors of the Functional Ribonucleoprotein Complex (vRNP) of Lassa (LASV) Arenavirus: LASV Primary Screen - GLuc reporter signal (AID 1347082; calls by dose curve; tested in HEK293 reporter line; also: series mostly up to about 57 µM; nearly all actives have a fitted effect of over 60% in size)
[4] = qHTS for Inhibitors of the Functional Ribonucleoprotein Complex (vRNP) of Lassa (LASV) Arenavirus: Viability assay - alamar blue signal for LASV Primary Screen (AID 1347083; calls by dose curve; tested in HEK293 reporter line; also: series mostly up to about 57 µM; nearly all actives have a fitted effect of over 80% in size)
[5] = qHTS for Inhibitors of the Functional Ribonucleoprotein Complex (vRNP) of Lymphocytic Choriomeningitis Arenaviruses (LCMV): Viability assay - alamar blue signal for LCMV Primary Screen (AID 1347085; calls by dose curve; tested in HEK293 reporter line; also: series mostly up to about 57 µM; nearly all actives have a fitted effect of over 80% in size)
[6] = target: Nucleoprotein (Lymphocytic choriomeningitis virus (strain Armstrong)) (UniProt P09992); assay: qHTS for Inhibitors of the Functional Ribonucleoprotein Complex (vRNP) of Lymphocytic Choriomeningitis Arenaviruses (LCMV): LCMV Primary Screen - GLuc reporter signal (AID 1347086; calls by dose curve; also: series mostly up to about 57 µM; nearly all actives have a fitted effect of over 70% in size)
[7] = qHTS of pediatric cancer cell lines to identify multiple opportunities for drug repurposing: Primary screen for TC32 cells (AID 1347089); also: nearly all actives have a fitted effect of over 60% in size
In short: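 In the primary qHTS, MIPE compounds were tested at 11 concentrations (0.78 nM to 46 µM) and NPC compounds at 8 (0.59 nM to 46 µM) on TC32 cells for 48 h. CellTiter-Glo luminescence gave viability.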

[8] = qHTS of pediatric cancer cell lines to identify multiple opportunities for drug repurposing: Primary screen for DAOY cells (AID 1347090); also: series mostly up to about 46 µM; nearly all actives have a fitted effect of over 55% in size
In short: (§1)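 Cell viability, CellTiter-Glo luminescence; 500-1,000 cells/well, 8- or 11-point titration, 48 h compound exposure at 37 degrees C, 5% CO2. Controls: DMSO neutral, bortezomib 2.3 µM final as positive.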

[9] = qHTS of pediatric cancer cell lines to identify multiple opportunities for drug repurposing: Primary screen for SJ-GBM2 cells (AID 1347091)
In short: as §1

[10] = qHTS of pediatric cancer cell lines to identify multiple opportunities for drug repurposing: Primary screen for A673 cells (AID 1347092); also: nearly all actives have a fitted effect of over 45% in size
In short: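 48 h compound exposure, A673, 500-1,000 cells/well, 37 degrees C/5% CO2. MIPE: 11-point, 0.78 nM-46 µM; NPC: 8-point, 0.59 nM-46 µM (final). Readout CellTiter-Glo luminescence after 15 min RT.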

[11] = qHTS of pediatric cancer cell lines to identify multiple opportunities for drug repurposing: Primary screen for SK-N-MC cells (AID 1347093); also: series mostly up to about 46 µM
In short: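 Metabolically active cells were quantified by ATP-dependent luminescence (CellTiter-Glo, 15 min at room temperature) following 48 h treatment. Cells had been plated at 500-1,000 per well and settled for 5 h beforehand.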

Measured: Potency

Nucleoprotein (Lymphocytic choriomeningitis virus (strain Armstrong)), sequence (P09992 whole entry, looked up): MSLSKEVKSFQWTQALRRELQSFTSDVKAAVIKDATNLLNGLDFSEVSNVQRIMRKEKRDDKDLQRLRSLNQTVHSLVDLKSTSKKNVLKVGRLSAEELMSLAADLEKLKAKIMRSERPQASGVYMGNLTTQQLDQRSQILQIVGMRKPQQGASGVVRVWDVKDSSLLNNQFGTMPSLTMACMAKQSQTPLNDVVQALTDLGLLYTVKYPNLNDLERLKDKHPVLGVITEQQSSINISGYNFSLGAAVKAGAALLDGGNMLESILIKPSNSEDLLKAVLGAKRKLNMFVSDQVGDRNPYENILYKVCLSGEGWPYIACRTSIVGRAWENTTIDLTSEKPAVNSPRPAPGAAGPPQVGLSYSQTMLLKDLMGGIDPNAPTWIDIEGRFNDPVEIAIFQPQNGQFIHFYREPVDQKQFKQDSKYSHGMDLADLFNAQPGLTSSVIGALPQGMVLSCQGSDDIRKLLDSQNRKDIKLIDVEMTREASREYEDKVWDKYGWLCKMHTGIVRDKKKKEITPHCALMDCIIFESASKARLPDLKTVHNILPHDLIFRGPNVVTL

Cc1ccc2c(c1)C1CN(C)CCC1N2 (configuration not stated)
inactive: all assays above

CN1CCN(C(=O)O[C@H]2c3nccnc3C(=O)N2c2ccc(Cl)cn2)CC1
not listed: [9]
inactive: all other assays above

CC[N+](CC)(CC)CC
not listed: [11]
inactive: all other assays above

C#CCN(C)[C@H](C)Cc1ccccc1
not listed: [9]
inactive: all other assays above

O=C(O)c1ccc2[nH]cc(CCCCN3CC=C(c4ccccc4)CC3)c2c1
not listed: [11]
inactive: all other assays above

NCCc1cc(O)c(O)cc1O
not listed: [11]
inactive: all other assays above

CC1=C2C[C@@H]3[C@@H](CC=C4C[C@@H](O)CC[C@@]43C)[C@@H]2CC[C@]12O[C@H]1C[C@H](C)CN[C@H]1[C@H]2C
not listed: [8] | [9] | [10] | [11]
inactive: all other assays above

OCCOc1ccccc1
not listed: [9] | [11]
inactive: all other assays above

NP(N)(=O)NC(=O)c1ccc(F)cc1
inactive: all assays above

CCOP(=S)(OCC)Oc1cc(C)nc(C(C)C)n1
not listed: [9] | [11]
inactive: all other assays above

— PubChem BioAssay (NCATS)
